# Test results published in the supplement of paper PMC12645437, “Orthogonal IMiD-Degron Pairs Induce Selective Protein Degradation in Cells” (ACS Chemical Biology, 2025).
# In all, about 8,300 sequences were measured (“log2 fold change of degron read counts, EGFP-low vs EGFP+ sorted cells (limma voom), compound-induced degradation”: median about -1.1, highest 2% from about 3.2 on). This excerpt belongs to a sample that is enriched for the highest values.
# T1: CRBN, Q96SW2
# T1 chain: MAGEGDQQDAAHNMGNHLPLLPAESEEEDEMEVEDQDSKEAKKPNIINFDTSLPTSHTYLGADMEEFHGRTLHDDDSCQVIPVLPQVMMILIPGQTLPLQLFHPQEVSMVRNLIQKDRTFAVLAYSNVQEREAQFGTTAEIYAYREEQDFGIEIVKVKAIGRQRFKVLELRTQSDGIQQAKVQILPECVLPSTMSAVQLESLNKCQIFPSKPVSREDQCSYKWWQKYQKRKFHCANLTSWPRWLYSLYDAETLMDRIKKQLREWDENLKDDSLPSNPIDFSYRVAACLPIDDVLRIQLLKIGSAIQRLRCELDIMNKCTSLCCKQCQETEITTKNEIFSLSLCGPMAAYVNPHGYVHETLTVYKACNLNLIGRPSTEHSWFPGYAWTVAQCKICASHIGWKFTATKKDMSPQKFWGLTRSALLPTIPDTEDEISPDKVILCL
# Target: T1, CRBN, Q96SW2
# Experiment: log2 fold change of degron read counts, EGFP-low vs EGFP+ sorted cells (limma voom), compound-induced degradation; higher = more compound-induced degradation of the degron-EGFP fusion; degrons are variants of IKZF1/3 zinc finger 2; compound dose not given here
# Details: Jurkat, 18 h
# Method: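 Pooled library of 8380 IKZF3 ZF2 degron mutants (positions 146-167 varied within the IKZF3 130-189 degron; only the varied core is printed, flanks not printed) fused to EGFP with IRES-mCherry, lentivirally expressed in Jurkat cells. mCherry+ cells were treated with one IMiD compound for 18 h (dose not stated) and FACS-sorted into EGFP-low and EGFP+ populations. Degron sequences were counted by NGS, and log2FC (EGFP-low vs EGFP+) was estimated by limma voom over 3 biological replicates.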
# [1] = compound: compound 19 (5-tert-butyl-thalidomide)
# [2] = compound: compound 22 (5-morpholino-thalidomide)
# [3] = compound: compound 33 (diphenyl IMiD analogue)
# 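Note: pooled lentiviral library of zinc finger degron-EGFP fusions in mCherry-positive Jurkat cells, FACS-sorted after compound exposure, with degron abundance counted by next-generation sequencing.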
Sequence,log2 fold change of degron read counts [1],log2 fold change of degron read counts [2],log2 fold change of degron read counts [3],log2 fold change of degron read counts (compound: thalidomide)
"FICDVCGASFTQKGNLLRHIKL [46F_47I_49D_50V_52G_53A_54S_55F_67L_, Q9UKT9]",-1.49,1.22,0.774,0.427
"FYCEVCGAHFTQKGNLLRHIKL [46F_47Y_49E_50V_52G_53A_54H_55F_67L_, Q9UKT9]",3.12,3.62,2.45,0.916
"FVCEVCGAHFTQKGNLLRHIKL [46F_47V_49E_50V_52G_53A_54H_55F_67L_, Q9UKT9]",-0.244,1.53,1.35,1.87
"FACEVCGAHFTQKGNLLRHIKL [46F_47A_49E_50V_52G_53A_54H_55F_67L_, Q9UKT9]",3.16,0.662,0.411,-0.296
"FRCEVCGAHFTQKGNLLRHIKL [46F_47R_49E_50V_52G_53A_54H_55F_67L_, Q9UKT9]",-1.19,-1.13,0.668,0.202
"FTCEVCGAHFTQKGNLLRHIKL [46F_47T_49E_50V_52G_53A_54H_55F_67L_, Q9UKT9]",-0.0867,0.738,1.47,2.04
"FWCEVCGAHFTQKGNLLRHIKL [46F_47W_49E_50V_52G_53A_54H_55F_67L_, Q9UKT9]",3.1,3.92,1.96,0.936
"LVCEICGFGCTQKGNLLRHIKL [46L_47V_49E_50I_52G_53F_54G_55C_67L_, Q9UKT9]",1.26,1.94,0.702,2.41
"FMCPICGHYFTQKGNLLRHIKL [46F_47M_49P_50I_52G_53H_54Y_55F_67L_, Q9UKT9]",-2.08,-2.18,-1.11,-1.8
"FFCDICGAPFTQKGNLLRHIKL [46F_47F_49D_50I_52G_53A_54P_55F_67L_, Q9UKT9]",3.92,3.16,1.06,-0.36
"FVCDICGAPFTQKGNLLRHIKL [46F_47V_49D_50I_52G_53A_54P_55F_67L_, Q9UKT9]",1.63,3.29,1.93,2.61
"FWCDICGAPFTQKGNLLRHIKL [46F_47W_49D_50I_52G_53A_54P_55F_67L_, Q9UKT9]",2.91,2.32,1.2,-0.538
"FYCDICGAPFTQKGNLLRHIKL [46F_47Y_49D_50I_52G_53A_54P_55F_67L_, Q9UKT9]",3.86,3.56,2.02,0.27
"FCCDICGAPFTQKGNLLRHIKL [46F_47C_49D_50I_52G_53A_54P_55F_67L_, Q9UKT9]",2.7,2.21,0.465,0.477
"FQCDICGAPFTQKGNLLRHIKL [46F_47Q_49D_50I_52G_53A_54P_55F_67L_, Q9UKT9]",2.56,3.14,0.968,3.35
"FFCDICGADFTQKGNLLRHIKL [46F_47F_49D_50I_52G_53A_54D_55F_67L_, Q9UKT9]",-0.121,-0.935,-2.01,-2.27
"FMCNICGAVFTQKGNLLRHIKL [46F_47M_49N_50I_52G_53A_54V_55F_67L_, Q9UKT9]",-1.55,-0.801,1.53,0.369

Sequence,log2 fold change of degron read counts [1],log2 fold change of degron read counts [2],log2 fold change of degron read counts [3],log2 fold change of degron read counts (compound: thalidomide)
"FFCEICGHNFTQKGNLLRHIKL [46F_47F_49E_50I_52G_53H_54N_55F_67L_, Q9UKT9]",-2.59,-3.18,-2.38,-2.84
"FRCDQCGAHFTQKGNLLRHIKL [46F_47R_49D_50Q_52G_53A_54H_55F_67L_, Q9UKT9]",-2.76,-2.89,-2.01,-2.48
"FKCEICGAEFTQKGNLLRHIKL [46F_47K_49E_50I_52G_53A_54E_55F_67L_, Q9UKT9]",-0.284,-2.59,-3.54,-0.121
"FCCNICGARFTQKGNLLRHIKL [46F_47C_49N_50I_52G_53A_54R_55F_67L_, Q9UKT9]",1.4,1.76,0.552,1.57
"FGCDICGAPFTQKGNLLRHIKL [46F_47G_49D_50I_52G_53A_54P_55F_67L_, Q9UKT9]",0.329,-0.821,-1.38,-1.4
"FICDICGAPFTQKGNLLRHIKL [46F_47I_49D_50I_52G_53A_54P_55F_67L_, Q9UKT9]",1.26,3.46,2.32,2.47
"FSCDICGAPFTQKGNLLRHIKL [46F_47S_49D_50I_52G_53A_54P_55F_67L_, Q9UKT9]",2.36,1.62,0.275,0.668
"FTCDICGAPFTQKGNLLRHIKL [46F_47T_49D_50I_52G_53A_54P_55F_67L_, Q9UKT9]",2.1,2.86,1.41,1.93
"FACDICGAPFTQKGNLLRHIKL [46F_47A_49D_50I_52G_53A_54P_55F_67L_, Q9UKT9]",3.46,1.66,-0.501,0.383
"FRCDICGAPFTQKGNLLRHIKL [46F_47R_49D_50I_52G_53A_54P_55F_67L_, Q9UKT9]",3.17,3.53,3.32,3.52
"FLCDICGAPFTQKGNLLRHIKL [46F_47L_49D_50I_52G_53A_54P_55F_67L_, Q9UKT9]",1.62,2.15,2.03,1.99
"FKCDICGAPFTQKGNLLRHIKL [46F_47K_49D_50I_52G_53A_54P_55F_67L_, Q9UKT9]",1.21,0.288,-1.35,1.02
"FDCDICGAPFTQKGNLLRHIKL [46F_47D_49D_50I_52G_53A_54P_55F_67L_, Q9UKT9]",0.272,-1.45,-1.51,-0.767
"FMCDICGAPFTQKGNLLRHIKL [46F_47M_49D_50I_52G_53A_54P_55F_67L_, Q9UKT9]",2.71,3.25,3.03,1.89
"FECDICGAPFTQKGNLLRHIKL [46F_47E_49D_50I_52G_53A_54P_55F_67L_, Q9UKT9]",1.27,-1.62,-0.0281,0.305
"FNCDICGAPFTQKGNLLRHIKL [46F_47N_49D_50I_52G_53A_54P_55F_67L_, Q9UKT9]",2.68,1.25,-0.682,-0.153
